This passage reports AC50 and outcome results from PubChem BioAssay (EPA / NIEHS).

Results filed as inconclusive are left out. Active and inactive are the calls of the source. The calls were made as follows: active = hit-call score of the fitted dose curve at least 0.9, where 1 is the maximum; inconclusive = response in the unintended direction; inactive = score below 0.9.

This assay deals with rat Neurokinin-1 Receptor (NK1), Tacr1 (gene 24807) (UniProt P14600). The assay can be described thus: NVS_GPCR_rNK1: NovaScreen (NVS) G Protein-Coupled Receptor Assay for rat Neurokinin-1 Receptor (NK1) (AID 2283309). Here is the method: NVS_GPCR_rNK1 is a biochemical, single-readout assay that uses extracted gene-proteins from Rat submaxillary gland membranes in a tissue-based cell-free assay. Measurements were taken 1 hour after chemical dosing in a 48-well plate.NVS_GPCR_rNK1 is one of one assay component(s) measured or calculated from the NVS_GPCR_rNK1 assay. It is designed to make measurements of radioligand binding, a form of binding reporter, as detected with scintillation counting signals by Filter-based radiodetection technology.Data from the assay component NVS_GPCR_rNK1 was analyzed into 1 assay endpoint. This assay endpoint, NVS_GPCR_rNK1, was analyzed in the positive analysis fitting direction relative to DMSO as the negative control and baseline of activity. Using a type of binding reporter, loss-of-signal activity can be used to understand changes in the binding as they relate to the gene Tacr1. Furthermore, this assay endpoint can be referred to as a primary readout, because the performed assay has only produced 1 assay endpoint. To generalize the intended target to other relatable targets, this assay endpoint is annotated to the gpcr intended target family, where the subfamily is rhodopsin-like receptor.
rat Neurokinin-1 Receptor (NK1), Tacr1 (gene 24807), sequence (P14600 whole entry, looked up): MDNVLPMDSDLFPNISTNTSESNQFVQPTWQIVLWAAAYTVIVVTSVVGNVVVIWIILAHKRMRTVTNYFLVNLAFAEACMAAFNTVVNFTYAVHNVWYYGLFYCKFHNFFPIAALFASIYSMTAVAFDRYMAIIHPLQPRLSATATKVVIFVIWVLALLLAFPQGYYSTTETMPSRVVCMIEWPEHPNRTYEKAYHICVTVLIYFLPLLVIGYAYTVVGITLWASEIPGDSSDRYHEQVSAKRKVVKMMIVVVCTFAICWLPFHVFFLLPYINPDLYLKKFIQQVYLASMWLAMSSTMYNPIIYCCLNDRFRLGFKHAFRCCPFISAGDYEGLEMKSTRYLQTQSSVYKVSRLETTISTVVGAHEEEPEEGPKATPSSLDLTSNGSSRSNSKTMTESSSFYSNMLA
Binding assays used specific radioligands (tritiated, iodinated) with non-radioactive competitive displacement ligands in agonist or antagonist protocols (as indicated) and various reference compounds and inhibitors to titrate specific binding to receptors and transporters. Most enzyme assays (CYPs, kinases, phosphatases, proteases, HDACs) used recombinant protein and specific substrates (fluorescence mostly, some colorimetric and radioactive) and inhibitors, followed by a biochemical separation of substrate and product. All assays for the biochemical HTS were initially run in duplicate at a single concentration (10 uM for CYP450 assays and 25 uM for all others). […] Each assay was run with positive and negative controls, and concurrent controls on every plate. The follow-up (secondary) screen tested active chemical-pairs in concentration series, as well as a few additional assays not tested in the primary screen, some selected negative inactives, and several cases re-run in the concentration series for confirmatory purposes.
In the case of `COc1ccc(-n2nc(C(F)F)cc2-c2ccc(S(C)=O)cc2)cc1` (stereo not given), the half-maximal activity concentration (AC50) was 25 µM (active).

In the case of `CC[C@H]1CC[C@H](NCc2cc3c(cc2OC)[C@H]2C[C@H]2C(=O)N3C)[C@H](c2ccccc2)N1`, the concentration at half-maximal activity (AC50) is 0.296 µM (active).

As to `CNS(=O)(=O)c1cc(C(=O)N2CCC(CCN3C4CCC3CC(n3c(C)nc5ccccc53)C4)(c3cccc(F)c3)CC2)c(Cl)cc1F` (stereo not given), the half-maximal activity concentration (AC50) was 25 µM (active).

In the case of `Cc1[nH]cnc1C[C@H]1CCc2c(C)c3ccccc3n2C1=O`, the molecule was classed as inactive.

As to `CCOc1cccc(-n2cc(C(=O)N3CCN(c4cc(C(=O)O)c5ccccc5c4)CC3)nc2-c2ccc(C)cc2)c1`, the AC50 is 14.8 µM (active).

For `CCCN(C1CCN(C(=O)C2CCNCC2)CC1)[C@@H]1CCc2ccc(OC)cc2C1`, the call was inactive.

As to `Cn1c(=O)cc(Oc2ccc(F)cc2F)c2cnc(NCC(C)(C)O)nc21`, the AC50 was 20.3 µM (active).

Take `CCOC(=O)CC(CC(=O)OCC)(OC(C)=O)C(=O)OCC`: the result was inactive.

As to `CCCCC(CC)COC(=O)CCCCCCCCC(=O)OCC(CC)CCCC` (stereo not given), the molecule was called inactive.

As to `CCOC(=O)c1ccc(C2CCC(NC[C@H](O)COc3ccc(O)c(NS(C)(=O)=O)c3)CC2)cc1` (stereo not given in full), the result was inactive.

The term AC50 denotes the midpoint of the concentration-response curve, whichever way the signal moves.
